Assay results as given in PubChem BioAssay AID686928 (Broad Institute, 2013).
Measured potencies and affinities stand elsewhere. Active and inactive are the calls of the source. How the calls were made is not given here.

experiment: HeLa cell cytotoxicity, dose response, cytotoxicity control, 24 h, plate reader, dry powder (AID 686928); details: series mostly up to 80 µM

Q: Which outcome does the source give for `COc1ccc(-c2nnc(NC(C)=O)o2)cc1` here?
A: The outcome was “inactive”.

Q: Which outcome does the source give for `Cc1ccc2cc3c(NC(=O)C4CCCC4)nn(C)c3nc2c1` here?
A: Its outcome is “inactive”.

Q: Which outcome does the source give for `O=c1[nH]cnc2ccccc12` here?
A: Its outcome is “inactive”.

Q: With `CCn1nnnc1NCc1ccc(C(C)C)cc1` as the compound, how does the outcome read?
A: Its outcome is “inactive”.

Q: With `CCn1nnnc1NC(C)c1ccc(N2CCCC2)cc1` (configuration not stated) as the compound, how does the outcome read?
A: Its outcome is “inactive”.

Q: With `O=C(Nc1nnc(-c2cccc(Cl)c2)o1)C1CCCCC1` as the compound, how does the outcome read?
A: Its outcome is “inactive”.

Q: Which outcome does the source give for `O=c1ncn(-c2ccc(Cl)c(Cl)c2)c2ccccc12` here?
A: Its outcome is “inactive”.

Q: Which outcome does the source give for `Cc1ccc2cc3c(NC(=O)c4ccoc4)nn(C)c3nc2c1` here?
A: The outcome was “inactive”.

Q: For `O=C(CC1CCCCC1)Nc1nnc(-c2cccnc2)o1`, which outcome is on record?
A: The outcome was “inactive”.

Q: Which outcome does the source give for `c1ccc(CNc2nnc(-c3ccc4c(c3)OCCO4)o2)cc1` here?
A: The outcome was “inactive”.

Q: For `O=c1ncn(-c2ccc(Cl)cc2)c2ccccc12`, which outcome is on record?
A: Its outcome is “inactive”.

Q: For `COC(=O)c1ccccc1Nc1cccc(Cl)c1`, which outcome is on record?
A: Its outcome is “inactive”.

Q: For `Cc1cc(F)c2cc3c(NC(=O)c4ccco4)nn(C)c3nc2c1`, which outcome is on record?
A: Its outcome is “inactive”.

Q: Which outcome does the source give for `Cc1nc(=O)c2ccccc2n1-c1cccc(Cl)c1` here?
A: The outcome was “inactive”.

Q: Which outcome does the source give for `Cc1ccc2cc3c(NC(=O)Cc4ccco4)nn(C)c3nc2c1` here?
A: The outcome was “inactive”.

Q: With `O=c1ncn(Cc2ccc(Cl)cc2)c2ccccc12` as the compound, how does the outcome read?
A: Its outcome is “inactive”.

Q: With `Cn1cnc(=O)c2ccccc21` as the compound, how does the outcome read?
A: The outcome was “inactive”.
